In PubChem BioAssay (NCI):
Compounds without any hit were thinned out: in the full panel of roughly 79,000, 15% have a hit. Values without a mark were called inactive. Active and inactive are the calls of the source. No stated cut-off is given here; in the data, active means growth inhibition above about 70%; inactive means the rest.

What was measured:
[1] = NCI Yeast Anticancer Drug Screen. Data for the rad50 strain (AID 155);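 further: 0% = growth of vehicle-only cultures of the same strain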; conditions: S. cerevisiae rad50 strain growth inhibition, active compounds read high
In short: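 Inhibition values express reduced yeast growth in compound-treated cultures relative to vehicle-treated controls.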

[2] = NCI Yeast Anticancer Drug Screen. Data for the mec2-1 strain (AID 157); conditions: S. cerevisiae mec2-1 strain, active compounds read high
In short: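 Growth inhibition is read against vehicle-treated controls after compound exposure of the mec2-1 yeast strain, which is defective in DNA damage repair or cell cycle control.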

[3] = NCI Yeast Anticancer Drug Screen. Data for the sgs1 mgt1 strain (AID 161);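 further: 0% = growth of cultures given vehicle only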; conditions: S. cerevisiae sgs1 mgt1 strain, active compounds read high
In short: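 Yeast cells carrying a defined DNA-repair defect were exposed to test compounds. Growth inhibition was measured relative to vehicle-treated controls.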

[4] = NCI Yeast Anticancer Drug Screen. Data for the cln2 rad14 strain (AID 165);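 further: 0% = growth equal to vehicle treated cultures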; conditions: S. cerevisiae cln2 rad14 strain, active compounds read high
In short: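 Growth inhibition, relative to vehicle-treated controls, is the read-out. The test organism is a yeast strain with defined genetic alterations, cln2 rad14.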

[5] = NCI Yeast Anticancer Drug Screen. Data for the bub3 strain (AID 167); conditions: S. cerevisiae bub3 mutant strain, active compounds read high
In short: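 Steps: expose the mutant yeast strain to compound; grow alongside vehicle-treated cultures; measure growth; express inhibition against the vehicle cultures.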

[6] = NCI Yeast Anticancer Drug Screen. Data for the mlh1 rad18 strain (AID 175); conditions: S. cerevisiae mlh1 rad18 strain growth inhibition, active compounds read high
In short: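 Cells of a genetically altered yeast strain, deficient in DNA damage repair, were treated with compound. Their growth was then compared with that of vehicle-treated cultures to give inhibition.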

[7] = at 5.0 µM (retest, dose inferred, filed as 0.5)
[8] = at 50.0 µM (retest, dose inferred, filed as 5.0)

## CCOC(CCl)Oc1c(C(C)C)cc(C(C)C)c(Cl)c1C (centres undefined)
[1]; [7]
  growth inhibition: 0%
[1]; [8]
  growth inhibition: 20%
[1]; at 50.0 µM
  growth inhibition: 97.5% (active)
[2]; [7]
  growth inhibition: -1%
[2]; [8]
  growth inhibition: 57%
[2]; at 50.0 µM
  growth inhibition: 96.7% (active)
[3]; [7]
  growth inhibition: 1%
[3]; [8]
  growth inhibition: 49%
[3]; at 50.0 µM
  growth inhibition: 97.7% (active)
[4]; [7]
  growth inhibition: 4%
[4]; [8]
  growth inhibition: 26%
[4]; at 50.0 µM
  growth inhibition: 96.7% (active)
[5]; [7]
  growth inhibition: -3%
[5]; [8]
  growth inhibition: 19%
[5]; at 50.0 µM
  growth inhibition: 97.3% (active)
[6]; [7]
  growth inhibition: -1%
[6]; [8]
  growth inhibition: 27%
[6]; at 50.0 µM
  growth inhibition: 95% (active)

## COc1ccc(-c2csc(C)n2)cc1OC
[1]; [7]
  growth inhibition: 5%
[1]; [8]
  growth inhibition: 1%
[1]; at 50.0 µM
  growth inhibition: 21.4%
[2]; [7]
  growth inhibition: 2%
[2]; [8]
  growth inhibition: 4%
[2]; at 50.0 µM
  growth inhibition: 3.35%
[3]; [7]
  growth inhibition: 1%
[3]; [8]
  growth inhibition: 7%
[3]; at 50.0 µM
  growth inhibition: 16.1%
[4]; [7]
  growth inhibition: 3%
[4]; [8]
  growth inhibition: -3%
[4]; at 50.0 µM
  growth inhibition: 30.3%
[5]; [7]
  growth inhibition: 0%
[5]; [8]
  growth inhibition: 9%
[5]; at 50.0 µM
  growth inhibition: 0.25%
[6]; [7]
  growth inhibition: 2%
[6]; [8]
  growth inhibition: 11%
[6]; at 50.0 µM
  growth inhibition: 8.5%

## O=C1CC(c2ccccc2)C(c2ccccc2)CO1 (centres undefined)
[1]; [7]
  growth inhibition: 85% (active)
[1]; [8]
  growth inhibition: 99% (active)
[1]; at 50.0 µM
  growth inhibition: 84.9% (active)
[2]; [7]
  growth inhibition: 35%
[2]; [8]
  growth inhibition: 99% (active)
[2]; at 50.0 µM
  growth inhibition: 92.7% (active)
[3]; [7]
  growth inhibition: 52%
[3]; [8]
  growth inhibition: 98% (active)
[3]; at 50.0 µM
  growth inhibition: 91.5% (active)
[4]; [7]
  growth inhibition: 13%
[4]; [8]
  growth inhibition: 98% (active)
[4]; at 50.0 µM
  growth inhibition: 93.8% (active)
[5]; [7]
  growth inhibition: 56%
[5]; [8]
  growth inhibition: 97% (active)
[5]; at 50.0 µM
  growth inhibition: 94% (active)
[6]; [7]
  growth inhibition: 74% (active)
[6]; [8]
  growth inhibition: 99% (active)
[6]; at 50.0 µM
  growth inhibition: 93.7% (active)
